# According to the supplement of paper PMC9694430:
# Where a name gives a salt, the structure may show the parent alone.
# Tested on: T1, LOC_OS04G41100-cb001
# T1 sequence (whole entry): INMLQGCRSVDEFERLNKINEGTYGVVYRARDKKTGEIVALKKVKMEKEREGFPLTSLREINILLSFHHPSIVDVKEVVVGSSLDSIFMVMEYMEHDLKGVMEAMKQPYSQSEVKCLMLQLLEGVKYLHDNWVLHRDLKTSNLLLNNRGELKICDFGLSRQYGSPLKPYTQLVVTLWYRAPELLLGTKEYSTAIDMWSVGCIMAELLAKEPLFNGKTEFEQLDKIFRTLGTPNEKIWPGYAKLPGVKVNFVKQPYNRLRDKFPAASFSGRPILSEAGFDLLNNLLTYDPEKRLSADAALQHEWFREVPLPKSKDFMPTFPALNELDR
# Assay: thermal shift delta Tm vs DMSO control; higher = stronger stabilization (binding)
# Settings: 12.5 µM; protein concentration 2 µM
# Procedure, shortened: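 The melting temperature shift given here is a triplicate mean, measured against protein that received only DMSO. Melting temperatures came from Boltzmann fits of differential scanning fluorimetry data on E. coli-expressed, purified rice kinase domain constructs. Each 19.5 μl well contained 2 μM kinase, 100 mM potassium phosphate pH 7.5, 150 mM NaCl, 10% glycerol, 5 × SYPRO Orange and compound in DMSO. Plates were scanned from 25°C to 95°C at 0.05°C/s.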
row,Structure (SMILES),thermal shift delta Tm
1,COc1cc(Nc2ncc(F)c(Nc3ccc4c(n3)NC(=O)C(C)(C)O4)n2)cc(OC)c1OC,0.74 °C
2,Cc1ccc(-n2nc(C(C)(C)C)cc2NC(=O)Nc2ccc(OCCN3CCOCC3)c3ccccc23)cc1 [Doramapimod (BIRB 796)],0.9 °C
3,CC#CC(=O)N1CC[C@@H](n2c(=O)n(-c3ccc(Oc4ccccc4)cc3)c3c(N)ncnc32)C1 [ONO-4059 (GS-4059) hydrochloride],0.03 °C
4,O=C(NC[C@H](O)CO)c1ccncc1Nc1ccc(I)cc1F,0.62 °C
5,CO[C@H]1C[C@@H]2CC[C@@H](C)[C@@](O)(O2)C(=O)C(=O)N2CCCC[C@H]2C(=O)O[C@H]([C@H](C)C[C@@H]2CC[C@@H](O)[C@H](OC)C2)CC(=O)[C@H](C)/C=C(\C)[C@@H](O)[C@@H](OC)C(=O)[C@H](C)C[C@H](C)/C=C/C=C/C=C/1C [Rapamycin (Sirolimus)],0.69 °C
6,COc1c(C)c(C(=O)c2ccc(N)c(C(=O)O)c2)n2ccccc12,0.29 °C
7,CC(C)CC(=O)Nc1n[nH]c2c1CN(C(=O)C1CCN(C)CC1)C2(C)C,3.27 °C
8,COc1cc2ncnc(Nc3ccc(O)c(Br)c3)c2cc1OC,0.46 °C
9,CCN(CC)CCCC(C)Nc1nc(C)cc(Nc2ccc3nc(C)cc(N)c3c2)n1 (configuration not stated),0.23 °C
10,Cc1cc(NC(=O)c2cccc(NC(=O)/C=C/CN(C)C)c2)ccc1Nc1nccc(-c2cccnc2)n1,0.83 °C
11,COc1cc2ncnc(Nc3cccc(Cl)c3F)c2cc1OC(=O)N1CCN(C)C[C@H]1C,0.24 °C
12,Cc1ccc(C(=O)Nc2ccc(Oc3cc4cnn(C)c4cc3-c3cn[nH]c3)c(F)c2)c(=O)n1-c1ccc(F)cc1,1.32 °C
